According to PubChem BioAssay:

biological target: Tumor necrosis factor receptor superfamily member 10B (Homo sapiens) (UniProt O14763); assay: caspase-8 TRAIL sensitization, hit retest, confirmation, cell-based, NB7+caspase-8, with/without TRAIL, luminescence panel (AID 651596); settings: NB7 neuroblastoma + caspase-8, TRAIL sensitization, luminescence viability, with TRAIL, mean of runs, at 10 µM, stronger effect = higher value
Sequence (O14763 whole entry, looked up): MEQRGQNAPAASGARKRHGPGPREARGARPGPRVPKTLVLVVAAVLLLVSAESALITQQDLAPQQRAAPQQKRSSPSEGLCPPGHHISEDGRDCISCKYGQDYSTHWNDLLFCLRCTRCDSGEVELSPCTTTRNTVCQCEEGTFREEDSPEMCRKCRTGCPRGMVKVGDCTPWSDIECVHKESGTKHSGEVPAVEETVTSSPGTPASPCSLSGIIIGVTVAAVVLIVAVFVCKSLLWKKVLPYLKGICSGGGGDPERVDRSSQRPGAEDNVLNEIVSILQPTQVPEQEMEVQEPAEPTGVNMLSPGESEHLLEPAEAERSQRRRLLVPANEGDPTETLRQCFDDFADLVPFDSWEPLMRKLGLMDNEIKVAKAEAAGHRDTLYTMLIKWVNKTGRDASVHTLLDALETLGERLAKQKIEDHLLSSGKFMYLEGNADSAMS

Row | Structure (SMILES) | activity [%]
1 | O=C(Nc1ccc(N2CCCC2)c(Cl)c1)c1ccco1 | 43.3
2 | Cc1ccc2nc(NC(=O)c3ccc(-c4nc5ccccc5s4)s3)sc2c1 | 56.8
3 | COc1ccc(-c2cc(-c3ccccc3)c(C#N)c(S(C)(=O)=O)n2)cc1 | 79.3
4 | COc1ccc2nc(Nc3ccccc3)sc2c1 | 49.2
5 | CCOc1ccc(/C=C/C(=O)c2c(O)cc(C)oc2=O)cc1 | 74.8
6 | Cc1cc(C)cc(NS(=O)(=O)c2ccc3[nH]cc(C(=O)NCc4ccco4)c(=O)c3c2)c1 | 80
7 | O=c1c2ccccc2oc2ccc(-c3ccc4cc[nH]c4c3)cc12 | 36.5
8 | O=C(/C=C\Nc1ccccn1)c1ccc(Cl)cc1 | 77.2
9 | Nc1nc(N)c2nc(-c3ccccc3)c(N)nc2n1 | 74.7
10 | Cc1nc2cc(NC(=O)Nc3ccccc3Cl)ccc2n1C | 78.5
11 | O=C(Nc1nc2cc3c(cc2s1)OCO3)c1ccco1 | 79.5
12 | CCC(=O)N1CCCc2cc(S(=O)(=O)N3CCN(c4ccccc4F)CC3)ccc21 | 17.2
13 | CCOc1ccccc1CNC(=O)C1CCN(c2nnc(C)c3c(C)n(-c4ccc(C)cc4)nc23)CC1 | 48.9
14 | Cc1nc2sc(-c3ccccc3)cc2c(=O)[nH]1 | 74.1
15 | Cc1cc(NC(=O)c2ccc(S(=O)(=O)N3CCCC3)cc2)nc2c1c(=O)oc1ccccc12 | 69.5
16 | CCc1cc2c(COC(=O)c3cc(S(=O)(=O)N4CCOCC4)ccc3F)cc(=O)oc2cc1O | 77.3
17 | N#Cc1cccnc1N1CCN(C(=O)c2cccc3c2C(=O)c2ccc(Cl)cc2S3(=O)=O)CC1 | 98.4
18 | COc1ccc(/C=C/c2nc3ccccc3n2Cc2ccccc2OC)cc1 | 78.5
19 | CC1(C)N=C(N)N=C(N)N1c1ccc(OCCCOc2ccccc2)c(Cl)c1 | 59.8
20 | CCOc1ccc(C(=O)O/N=C(\N)c2ccccn2)cc1OCC | 82.3

Row | Structure (SMILES) | activity [%]
21 | CCc1ccc2nc(N(CCCN(C)C)C(=O)c3ccc(C(=O)c4ccccc4)cc3)sc2c1 | 50.6
22 | C/C=C/c1ccc(OCCCNC2CCCC2)c(OC)c1 | 1.5
23 | O=C(/C=C/c1cccnc1)/C=C/c1cccnc1 | 91.5
24 | CC(C)C(=O)Nc1ccc2nn(-c3ccccc3)nc2c1 | 52.4
25 | COc1ccc(-c2cn3ccccc3n2)cc1[N+](=O)[O-] | 50.9
26 | CC1Oc2ccccc2C=C1/C=N/NC(=O)c1ccccc1O (stereo not given) | 46.1
27 | O=C(CC(Nc1ccc(Cl)cc1)C(=O)O)c1ccccc1 (stereo not given) | 60.6
28 | COc1ccc(-c2cc3ccccc3cn2)cc1 | 57.4
29 | Clc1ccc(-c2nc(-c3cnccn3)no2)cc1 | 45.6
30 | Nc1ccc(C(=O)Nc2nc3ccccc3s2)cc1 | 44.8
31 | CC(/C=N/NC(=O)c1nn(C)c(C)c1Br)=C\c1ccccc1 | 72.4
32 | CCC1CCCCN1c1ccc([N+](=O)[O-])cc1/C=N/NC(=O)Cn1c2ccccc2c(=O)c2ccccc21 (stereo not given) | 60.3
33 | Clc1ccc(/C=N/Nc2nnc(-c3ncc[nH]3)c3ccccc23)cc1 | 57
34 | CCN1CCN(c2c(Cl)cccc2NC(=O)c2ccc([N+](=O)[O-])o2)CC1 | 52.3
35 | c1ccc(-c2cnc(-c3ccccc3)nn2)cc1 | 64.9
36 | CCOC(=O)c1ccc(NC(=O)c2ccc(C)c(S(=O)(=O)N3CCOCC3)c2)cc1 | 79.3
37 | CSc1ccc(/C=C/C(=O)c2c(O)cc(C)oc2=O)cc1 | 78.7
38 | CC(C)(C)c1ccc(C(=O)O/N=C(\N)Cc2cccs2)cc1 | 98.6
39 | C#Cc1ccc(NC(=O)C2(C)CCN2C(=O)Cc2ccc(-c3ccccc3)cc2)cc1 (stereo not given) | 94.4
40 | C/C(=N\NC(=O)c1ccc2c(c1)OCO2)c1ccco1 | 53.5

tested on: not listed separately; assay: as above; settings: NB7 neuroblastoma + caspase-8, without TRAIL, luminescence viability, without TRAIL, mean of runs, at 10 µM; in the data active = activity above about 50%; inactive = the rest

Row | Structure (SMILES) | activity [%]
41 | O=C(Nc1ccc(N2CCCC2)c(Cl)c1)c1ccco1 | 27
42 | Cc1ccc2nc(NC(=O)c3ccc(-c4nc5ccccc5s4)s3)sc2c1 | 17
43 | COc1ccc(-c2cc(-c3ccccc3)c(C#N)c(S(C)(=O)=O)n2)cc1 | 96.9
44 | COc1ccc2nc(Nc3ccccc3)sc2c1 | 38.6
45 | CCOc1ccc(/C=C/C(=O)c2c(O)cc(C)oc2=O)cc1 | 77.8
46 | Cc1cc(C)cc(NS(=O)(=O)c2ccc3[nH]cc(C(=O)NCc4ccco4)c(=O)c3c2)c1 | 85.3
47 | O=c1c2ccccc2oc2ccc(-c3ccc4cc[nH]c4c3)cc12 | 35.8
48 | O=C(/C=C\Nc1ccccn1)c1ccc(Cl)cc1 | 63.3
49 | Nc1nc(N)c2nc(-c3ccccc3)c(N)nc2n1 | 80.7
50 | Cc1nc2cc(NC(=O)Nc3ccccc3Cl)ccc2n1C | 78.2
51 | O=C(Nc1nc2cc3c(cc2s1)OCO3)c1ccco1 | 93.1
52 | CCC(=O)N1CCCc2cc(S(=O)(=O)N3CCN(c4ccccc4F)CC3)ccc21 | 1.9
53 | CCOc1ccccc1CNC(=O)C1CCN(c2nnc(C)c3c(C)n(-c4ccc(C)cc4)nc23)CC1 | 63.5
54 | Cc1nc2sc(-c3ccccc3)cc2c(=O)[nH]1 | 73.8
55 | Cc1cc(NC(=O)c2ccc(S(=O)(=O)N3CCCC3)cc2)nc2c1c(=O)oc1ccccc12 | 58.2
56 | CCc1cc2c(COC(=O)c3cc(S(=O)(=O)N4CCOCC4)ccc3F)cc(=O)oc2cc1O | 82.5
57 | N#Cc1cccnc1N1CCN(C(=O)c2cccc3c2C(=O)c2ccc(Cl)cc2S3(=O)=O)CC1 | 97.4
58 | COc1ccc(/C=C/c2nc3ccccc3n2Cc2ccccc2OC)cc1 | 67.7
59 | CC1(C)N=C(N)N=C(N)N1c1ccc(OCCCOc2ccccc2)c(Cl)c1 | 64.1
60 | CCOc1ccc(C(=O)O/N=C(\N)c2ccccn2)cc1OCC | 88.9

Row | Structure (SMILES) | activity [%]
61 | CCc1ccc2nc(N(CCCN(C)C)C(=O)c3ccc(C(=O)c4ccccc4)cc3)sc2c1 | 18.7
62 | C/C=C/c1ccc(OCCCNC2CCCC2)c(OC)c1 | -12.4
63 | O=C(/C=C/c1cccnc1)/C=C/c1cccnc1 | 69.7
64 | CC(C)C(=O)Nc1ccc2nn(-c3ccccc3)nc2c1 | 55
65 | COc1ccc(-c2cn3ccccc3n2)cc1[N+](=O)[O-] | 53
66 | CC1Oc2ccccc2C=C1/C=N/NC(=O)c1ccccc1O (stereo not given) | 44.9
67 | O=C(CC(Nc1ccc(Cl)cc1)C(=O)O)c1ccccc1 (stereo not given) | 73.2
68 | COc1ccc(-c2cc3ccccc3cn2)cc1 | 54.3
69 | Clc1ccc(-c2nc(-c3cnccn3)no2)cc1 | 39.1
70 | Nc1ccc(C(=O)Nc2nc3ccccc3s2)cc1 | 41
71 | CC(/C=N/NC(=O)c1nn(C)c(C)c1Br)=C\c1ccccc1 | 74.6
72 | CCC1CCCCN1c1ccc([N+](=O)[O-])cc1/C=N/NC(=O)Cn1c2ccccc2c(=O)c2ccccc21 (stereo not given) | 66.7
73 | Clc1ccc(/C=N/Nc2nnc(-c3ncc[nH]3)c3ccccc23)cc1 | 49.9
74 | CCN1CCN(c2c(Cl)cccc2NC(=O)c2ccc([N+](=O)[O-])o2)CC1 | 61.3
75 | c1ccc(-c2cnc(-c3ccccc3)nn2)cc1 | 68.4
76 | CCOC(=O)c1ccc(NC(=O)c2ccc(C)c(S(=O)(=O)N3CCOCC3)c2)cc1 | 69.1
77 | CSc1ccc(/C=C/C(=O)c2c(O)cc(C)oc2=O)cc1 | 82.2
78 | CC(C)(C)c1ccc(C(=O)O/N=C(\N)Cc2cccs2)cc1 | 77.5
79 | C#Cc1ccc(NC(=O)C2(C)CCN2C(=O)Cc2ccc(-c3ccccc3)cc2)cc1 (stereo not given) | 68.4
80 | C/C(=N\NC(=O)c1ccc2c(c1)OCO2)c1ccco1 | 57.3
